# Where “and” joins values, the source holds several entries; their conditions need not be identical. Equal entries are not always repeated. Results filed as inconclusive are left out. Where a call stands in place of a potency, no number is given. Calls of active or inactive are those of the source. Unless noted, the call rests on the fitted dose curve; in most records, active means well fitted curve in the direction sought with a large enough effect; inconclusive means small, poorly fitted or top-dose-only effect, or another doubt; inactive means no such curve, though single readings can be large; an effect the other way counts as inactive or inconclusive.
# Experiments:
# [1] = molecular target: Ubiquitin carboxyl-terminal hydrolase 1 (Homo sapiens) (UniProt O94782); assay: Inhibitors of USP1/UAF1: Pilot qHTS (AID 504865); further: nearly all actives have a fitted effect of over 35% in size; further: potency means the concentration at half of the fitted maximal effect
# Outline: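 Enzyme-free wells gave the negative control, while test wells held 1nM USP1/UAF1 preincubated with compound for 15 min at room temperature. Ub-Rho at 150nM final started the reaction, and fluorescence at 480/540 nm was recorded kinetically.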
# [2] = qHTS assay for small molecule activators of the p53 signaling pathway (AID 651743; active means well fitted activation curve with a large enough effect in the signal ratio, not every such curve was filed as active; the % refers to the signal ratio; further: potency means the concentration at half of the fitted maximal effect; on activation: series mostly up to about 92 µM); details: HCT-116 p53RE-bla, beta-lactamase FRET ratio, 16 h; activation: stronger effect = higher value
# Outline: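 Cell-based beta-lactamase reporter (p53 response elements, HCT-116 background). After a 5-hour preincubation, cells received compound for 16 hours at 37 C; substrate development ran 2 hours at room temperature.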
# [3] = molecular target: Flap endonuclease 1 (Homo sapiens) (UniProt P39748); assay: qHTS Validation Assay for the Inhibitors of Human Flap endonuclease 1 (FEN1) (AID 488816); further: potency means the concentration at half of the fitted maximal effect
# Outline: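 FEN1, dispensed as a 10 nM reagent, was preincubated with pin-transferred compounds for 15 min at room temperature before substrate was added (50 nM final). Plates were read at 0 and 15 min, and a four-parameter Hill equation was fitted to the concentration-response data.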
# [4] = Cell Viability - Jurkat (AID 426;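 active means dose-dependent loss of cell ATP signal giving a full or clear fitted curve, ranked by lower potency value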;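 further: potency means the concentration at half of the fitted maximal effect; cells exposed to compound for 40 hours at 37 °C before ATP read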); details: qHTS
# Outline: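 Jurkat (Clone E6-1) cells, 5000/well in complete medium, exposed to compounds for 40 hr at 37C; intracellular ATP measured by CellTiter-Glo luminescence after 20 min at room temperature. AC50 from Hill fits.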
# [5] = Cell Viability - H-4-II-E (AID 543); further: nearly all actives have a fitted effect of over 35% in size
# Outline: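 Rat hepatoma H-4-II-E cells, 1500 per well, treated 40 h at 37 °C in complete medium. Cellular ATP read by CellTiter-Glo luminescence; AC50 from Hill fits of concentration-response.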
# [6] = Cell Viability - SH-SY5Y (AID 544); further: nearly all actives have a fitted effect of over 55% in size
# Outline: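 SH-SY5Y human neuroblastoma cells (1500/well) incubated 5 h, then compound-treated 40 h at 37 °C in complete medium. Viability read as intracellular ATP by CellTiter-Glo luminescence after 20 min; AC50 from Hill-equation fits of qHTS concentration-response.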
# [7] = Cellular Toxicity (caspase-3) Mesangial (AID 660);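 further: combined caspase 3 and 7 activity read by Caspase-Glo luminescence; cells exposed to compound for 16 h before the caspase read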
# Outline: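 Human renal glomerular mesangial cells, 1000/well, 5 h at 37 C before 16 h compound treatment. Caspase-Glo 3/7 luminescence after 20 min; normalized to DMSO and 100 uM tamoxifen, AC50 from Hill fit.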
# [8] = Cell Viability - LYMP2-001 (AID 921); further: series mostly up to about 92 µM; nearly all actives have a fitted effect of over 70% in size
# Outline: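 A lymphoblastoid cell line of human origin was treated with library compounds across a concentration series for 24 hours, and viable cell number was estimated from ATP-driven luciferase light output. Hill modeling gave AC50.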
# [9] = Cell Viability - LYMP2-007 (AID 979);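 further: cells exposed to compound for 24 h before reading; nearly all actives have a fitted effect of over 60% in size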
# Outline: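 Human lymphoblastoid LYMP2-007 cells (2500/well) preincubated 5 h at 37 C, then treated 24 h at 37 C in complete medium. Viability by CellTiter-Glo ATP luminescence after 30 min at room temperature; AC50 from Hill fits.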
# [10] = Cell Viability - LYMP2-022 (AID 987); further: nearly all actives have a fitted effect of over 55% in size
# Outline: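 LYMP2-022 lymphoblastoid cells (2500/well, complete medium) were treated with compounds for 24 hours at 37 C; intracellular ATP was then read by CellTiter-Glo luminescence after 30 min at room temperature. AC50 values were derived from Hill-equation fits.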
# [11] = qHTS assay for environmental chemicals that activate the Aryl hydrocarbon Receptor (AhR) signaling pathway (AID 651777); details: 1A2-DRE human hepatoma cells, luciferase, 24 h; activation: stronger effect = higher value; further: nearly all actives have a fitted effect of over 15% in size
# Outline: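 Quantitative HTS in stably transfected human liver-derived cells whose luciferase gene sits downstream of the CYP1A2 promoter and dioxin response element. After 24 hr exposure at 37 C, One-Glo luminescence was measured.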
# [12] = qHTS assay for small molecule agonists of the antioxidant response element (ARE) signaling pathway measured by Nrf2-dependant transcriptional activity (AID 720636; active means well fitted curve in the direction sought with a large enough effect in the repeat runs; an effect the other way counts as inactive or inconclusive)
# Outline: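 Quantitative HTS format in HepG2 cells stably expressing an ARE-luciferase reporter; 16 hr compound treatment at 37 C, luciferase signal detected with ONE-Glo.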
# [13] = molecular target: Mitogen-activated protein kinase 10 (Mus musculus) (UniProt Q61831); assay: JNK3 AlphaScreen Assay (AID 530; active means well fitted curve in either direction with a large enough effect, not every such curve was filed as active;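 further: kinase came from lysate of stimulated human HepG2 cells; signal reports phosphorylation of biotinylated GST-cJun 1-79 at Ser73 with 10 µM ATP; series mostly up to about 57 µM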)
# Outline: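 Inhibitors reduce antibody binding to phosphorylated biotin-cJun, lowering AlphaScreen luminescence. Lysates from HepG2 cells pre-activated by IL-1beta plus TNF-alpha supplied JNK3; compounds were titrated.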
# [14] = Cell Viability - LYMP2-012 (AID 982);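 further: cellular ATP by luciferase luminescence where a drop means cytotoxicity; cells exposed to compound for one day before reading; nearly all actives have a fitted effect of over 55% in size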
# [15] = Cell Viability - LYMP2-014 (AID 983); further: series mostly up to about 92 µM; nearly all actives have a fitted effect of over 50% in size
# Outline: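 LYMP2-014 human lymphoblastoid cells, 2500/well, treated 24 h at 37 C in complete medium; viability by CellTiter-Glo ATP luminescence after 30 min at room temperature. AC50 from Hill fits of qHTS concentration-response; tetraoctylammonium bromide positive control.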
# [16] = Cell Viability - LYMP2-016 (AID 984); further: nearly all actives have a fitted effect of over 55% in size
# Outline: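 Concentration-dependent ATP depletion measured in LYMP2-016 lymphoblastoid cells, 24 h, 37 C; luciferase-based luminescent detection; Hill-equation AC50.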
# [17] = Cell Viability - LYMP2-018 (AID 985);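 further: compound exposure lasted 24 hr at 37 °C; nearly all actives have a fitted effect of over 50% in size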
# Outline: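 Human lymphoblastoid LYMP2-018 cells, 2500/well, settled 5 hr at 37 C then exposed to compound 24 hr at 37 C; intracellular ATP measured by CellTiter-Glo luminescence. AC50 from Hill-equation concentration-response fits.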
# [18] = molecular target: Voltage-gated inwardly rectifying potassium channel KCNH2 (Homo sapiens) (UniProt Q12809); assay: qHTS Assay for Small Molecule Inhibitors of the Human hERG Channel Activity (AID 588834);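 further: lower thallium flux fluorescence means stronger hERG block; nearly all actives have a fitted effect of over 50% in size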; further: potency means the concentration at half of the fitted maximal effect
# Outline: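 Blockade is seen as reduced FluxOR thallium-flux fluorescence in U2OS cells expressing hERG from a BacMam construct, in Opti-MEM with 2% FCS. Concentration-response data fitted to the Hill equation for AC50.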
# [19] = qHTS assay for small molecule activators of the nuclear factor-kappa B (NF-kB) signaling pathway (AID 651749; active means well fitted activation curve with a large enough effect in the signal ratio; the % refers to the signal ratio; further: series mostly up to about 77 µM); details: NF-kB-bla ME-180 cells, beta-lactamase FRET ratio, 16 h; activation: stronger effect = higher value
# Outline: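 Screening used 2,000 ME-180 reporter cells per well exposed to pinned compound (23 nL) or DMSO; after 16 hr at 37C, beta-lactamase expression under NF-kB control was assessed through FRET.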
# [20] = Nrf2 qHTS screen for inhibitors: Validation (AID 493153; active means well fitted inhibition curve with a large enough effect in the main read-out, with a control signal flat, not every such curve was filed as active; further: potency means the concentration at half of the fitted maximal effect); details: Potency: luciferase luminescence; viability change: measured here: cytotoxicity max response
# Outline: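 A549 cells carrying ARE-firefly luciferase reporter, 5000 cells/well in 5% FBS OPTI-MEM, treated with compound over a concentration series for 18-24 h at 37 C. Luciferase luminescence gave Nrf2 activity; CellTiter-Fluor fluorescence gave viability.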
# Chain of Ubiquitin carboxyl-terminal hydrolase 1 (Homo sapiens) (O94782 whole entry, looked up): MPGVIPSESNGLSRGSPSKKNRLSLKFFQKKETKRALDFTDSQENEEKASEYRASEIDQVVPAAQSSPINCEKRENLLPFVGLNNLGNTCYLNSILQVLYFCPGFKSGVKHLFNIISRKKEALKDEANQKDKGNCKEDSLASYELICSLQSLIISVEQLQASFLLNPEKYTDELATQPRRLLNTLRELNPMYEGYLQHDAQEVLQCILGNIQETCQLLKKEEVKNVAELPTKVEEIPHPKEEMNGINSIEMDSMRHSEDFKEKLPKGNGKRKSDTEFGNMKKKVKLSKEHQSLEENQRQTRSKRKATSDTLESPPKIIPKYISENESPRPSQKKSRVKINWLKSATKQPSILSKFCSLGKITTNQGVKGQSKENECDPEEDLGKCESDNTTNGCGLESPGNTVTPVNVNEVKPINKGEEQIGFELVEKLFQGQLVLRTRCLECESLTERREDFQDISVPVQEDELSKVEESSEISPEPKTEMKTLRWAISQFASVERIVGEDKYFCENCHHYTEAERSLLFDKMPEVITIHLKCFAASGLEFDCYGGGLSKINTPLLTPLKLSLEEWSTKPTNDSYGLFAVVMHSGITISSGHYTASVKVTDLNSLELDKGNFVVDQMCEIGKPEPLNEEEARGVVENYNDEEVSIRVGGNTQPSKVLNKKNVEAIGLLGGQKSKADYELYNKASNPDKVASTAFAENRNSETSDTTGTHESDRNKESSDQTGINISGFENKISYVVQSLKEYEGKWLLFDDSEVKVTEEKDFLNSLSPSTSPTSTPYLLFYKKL
# Chain of Voltage-gated inwardly rectifying potassium channel KCNH2 (Homo sapiens) (Q12809 whole entry, looked up): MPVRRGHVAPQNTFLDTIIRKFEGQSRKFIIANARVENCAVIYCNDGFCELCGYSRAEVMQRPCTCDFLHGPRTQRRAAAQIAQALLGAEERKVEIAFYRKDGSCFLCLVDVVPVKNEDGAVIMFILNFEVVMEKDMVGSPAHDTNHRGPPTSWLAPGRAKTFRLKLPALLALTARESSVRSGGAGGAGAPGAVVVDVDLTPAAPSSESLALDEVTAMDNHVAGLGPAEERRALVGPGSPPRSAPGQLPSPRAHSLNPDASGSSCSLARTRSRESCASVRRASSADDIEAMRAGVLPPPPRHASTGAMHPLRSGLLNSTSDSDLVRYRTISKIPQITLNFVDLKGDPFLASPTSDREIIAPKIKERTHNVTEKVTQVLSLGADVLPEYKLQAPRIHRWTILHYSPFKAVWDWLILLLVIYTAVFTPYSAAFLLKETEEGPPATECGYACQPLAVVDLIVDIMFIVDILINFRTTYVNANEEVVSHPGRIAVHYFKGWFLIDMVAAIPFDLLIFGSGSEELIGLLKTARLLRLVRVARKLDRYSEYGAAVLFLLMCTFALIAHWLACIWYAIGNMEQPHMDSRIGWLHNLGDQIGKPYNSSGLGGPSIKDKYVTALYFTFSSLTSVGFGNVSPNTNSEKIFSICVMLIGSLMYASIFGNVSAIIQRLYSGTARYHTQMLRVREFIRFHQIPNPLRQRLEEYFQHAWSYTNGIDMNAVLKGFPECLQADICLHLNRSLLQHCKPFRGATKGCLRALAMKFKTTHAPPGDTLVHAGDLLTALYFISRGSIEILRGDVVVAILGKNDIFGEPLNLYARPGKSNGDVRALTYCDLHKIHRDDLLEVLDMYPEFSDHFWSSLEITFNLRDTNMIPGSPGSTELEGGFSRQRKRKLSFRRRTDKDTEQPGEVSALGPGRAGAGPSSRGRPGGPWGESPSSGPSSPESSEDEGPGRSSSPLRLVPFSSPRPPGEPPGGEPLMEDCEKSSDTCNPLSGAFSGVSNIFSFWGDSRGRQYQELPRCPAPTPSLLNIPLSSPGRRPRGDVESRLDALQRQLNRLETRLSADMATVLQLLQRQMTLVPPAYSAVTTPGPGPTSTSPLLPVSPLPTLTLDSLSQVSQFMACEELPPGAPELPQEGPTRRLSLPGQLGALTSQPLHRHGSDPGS
# Chain of Flap endonuclease 1 (Homo sapiens) (P39748 whole entry, looked up): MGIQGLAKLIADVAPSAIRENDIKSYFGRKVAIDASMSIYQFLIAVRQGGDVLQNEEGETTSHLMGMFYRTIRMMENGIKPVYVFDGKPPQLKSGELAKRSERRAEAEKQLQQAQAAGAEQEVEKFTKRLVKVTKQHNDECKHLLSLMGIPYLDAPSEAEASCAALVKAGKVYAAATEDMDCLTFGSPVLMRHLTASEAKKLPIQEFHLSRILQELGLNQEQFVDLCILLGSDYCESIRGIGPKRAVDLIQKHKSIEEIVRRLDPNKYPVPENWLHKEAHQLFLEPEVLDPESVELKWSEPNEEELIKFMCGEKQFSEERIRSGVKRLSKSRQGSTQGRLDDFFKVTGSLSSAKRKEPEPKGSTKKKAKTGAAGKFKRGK
compound,measurement,setting,value
Nc1nc(N)c2nc(CNc3ccc(C(=O)NC(CCC(=O)O)C(=O)O)cc3)cnc2n1 (stereo not given),Potency,[1],inactive
same,Potency,[2],0.1 µM (active)
Oc1ccccc1O,Potency,[3],5.97 µM (active)
CC(C)COC(=O)c1ccccc1C(=O)OCC(C)C,Potency,[4],> 92 µM (inactive)
same,outcome,[5],inactive
same,outcome,[6],inactive
same,outcome,[7],inactive
same,outcome,[8],inactive
same,outcome,[9],inactive
same,outcome,[10],inactive
same,activation,[11],0.543% (inactive)
same,Potency,[12],inactive
N#C/C(=C\c1ccc(O)c(O)c1)C(=O)NCCCNC(=O)/C(C#N)=C/c1ccc(O)c(O)c1,Potency,[3],0.67 µM (active)
Oc1ccccc1Cl,Potency,[4],> 92 µM (inactive)
same,outcome,[13],inactive
same,outcome,[5],inactive
same,outcome,[6],inactive
same,outcome,[7],inactive
same,outcome,[8],inactive
same,outcome,[9],inactive
same,outcome,[14],inactive
same,outcome,[15],inactive
same,outcome,[16],inactive
same,outcome,[17],inactive
same,outcome,[10],inactive
same,Potency,[18],inactive
same,activation,[2],-5.71% (inactive)
same,activation,[19],-1.13% (inactive)
same,activation,[11],0.249% (inactive)
same,Potency,[12],inactive
c1ccc2c(c1)-c1cccc3cccc-2c13,Potency,[4],> 92 µM (inactive)
same,outcome,[5],inactive
same,outcome,[6],inactive
same,outcome,[7],inactive
same,outcome,[8],inactive
same,outcome,[9],inactive
same,outcome,[14],inactive
same,outcome,[15],inactive
same,outcome,[16],inactive
same,outcome,[17],inactive
same,outcome,[10],inactive
same,activation,[2],5.47% (inactive) and -0.395% (inactive)
same,activation,[19],0.379% (inactive)
same,Potency,[12],inactive
Nc1nc2[nH]c(=O)cnc2c(=O)[nH]1,Potency,[20],inactive
same,viability change,[20],-3.53%
CC1=C[C@@H]2c3cccc4[nH]cc(c34)C[C@H]2N(C)C1,outcome,[13],inactive
Nc1nc2ccc(Cl)cc2c2nc(-c3ccco3)nn12,Potency,[20],inactive
same,viability change,[20],11.1%
c1ccc(Nc2ccc3ccccc3c2)cc1,outcome,[13],inactive
same,outcome,[8],inactive
same,outcome,[9],inactive
same,outcome,[14],inactive
same,outcome,[15],inactive
same,outcome,[16],inactive
same,outcome,[17],inactive
same,outcome,[10],inactive
same,Potency,[18],25.1 µM (active)
same,activation,[2],-2.23% (inactive) and -2.96% (inactive)
same,activation,[19],0.513% (inactive) and 2.05% (inactive)
COc1cc([C@@H]2c3cc4c(cc3[C@H](O)C3COC(=O)[C@@H]32)OCO4)cc(OC)c1OC (stereo not given in full),Potency,[1],inactive
O=c1oc(Cl)c(Cl)c2ccccc12,Potency,[1],12.6 µM (active)
CC(=O)/C=C/c1ccccc1,Potency,[4],> 92 µM (inactive)
same,outcome,[13],inactive
same,outcome,[5],inactive
same,outcome,[6],inactive
same,outcome,[7],inactive
same,outcome,[8],inactive
same,outcome,[9],inactive
same,outcome,[14],inactive
same,outcome,[15],inactive
same,outcome,[16],inactive
same,outcome,[17],inactive
same,outcome,[10],inactive
same,Potency,[18],inactive
same,activation,[19],-1.47% (inactive)
same,activation,[11],-0.449% (inactive)
same,Potency,[12],inactive
Brc1c(Br)c(Br)c2n[nH]nc2c1Br,Potency,[3],inactive
same,Potency,[20],18.4 µM (active)
same,viability change,[20],-14.6%
same,Potency,[1],56.2 µM (active)
COC1=CC(=O)OC(CCc2ccc3c(c2)OCO3)C1 (stereo not given),outcome,[13],inactive
same,outcome,[7],inactive
same,outcome,[15],inactive
same,outcome,[16],inactive
same,Potency,[18],inactive
same,activation,[2],-6.75% (inactive)
same,activation,[19],-0.795% (inactive)
same,activation,[11],9.51% (inactive)
same,Potency,[12],inactive
CN1[C@@H](CC(=O)c2ccccc2)CCC[C@H]1C[C@H](O)c1ccccc1,Potency,[3],inactive
same,Potency,[18],4.47 µM (active)
CCOC(=O)c1ccccc1N,Potency,[4],> 92 µM (inactive)
same,outcome,[13],inactive
same,outcome,[5],inactive
same,outcome,[6],inactive
same,outcome,[7],inactive
same,outcome,[8],inactive
same,outcome,[9],inactive
same,outcome,[14],inactive
same,outcome,[15],inactive
same,outcome,[16],inactive
same,outcome,[17],inactive
same,outcome,[10],inactive
same,Potency,[18],inactive
same,activation,[11],1.49% (inactive)
same,Potency,[12],inactive
O=C(O)CNC(=O)C(CS)Cc1ccccc1 (stereo not given),Potency,[1],inactive
Cn1ccnc1,Potency,[3],inactive

# From PubChem BioAssay (NCATS)
